Source: PubChem BioAssay
An excerpt weighted towards active compounds, which were near 2.1% of everything screened.
ARNT TACC3 PPI: disrupts binding between human ARNT and TACC3. Q9Y6A5. AlphaScreen His-ARNT PAS-B/GST-TACC3 binding, luminescence; TACC3 fragment carries E629A point mutation. inhibition, % at 9.99 µM. 390,000 tested, 0.66% active. AID 623870;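 active = mean inhibition of replicates at least 50% and at least half of replicates each reaching 50%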;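 note: 0% = complete ARNT plus TACC3 wells and 100% = ARNT alone without TACC3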
Ecoli rRNA inh: selective bacterial rRNA inhibition in E. coli. E. coli WT GFP vs humanized-ribosome RFP mutants, fluorescence, 24 h; stronger effect = lower value; DMSO median 0, no signal -100. GFP signal change (wild-type ribosome), % (concentration not given with the values). 350,000 tested, 1.6% active;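 active = significant combined selectivity score with lowered wild-type GFP, culture density cut under 30%, mutant RFP and density less affected; inactive = any of these conditions unmet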
PvdQ acylase: blocks Pseudomonas aeruginosa PvdQ acylase activity; purified PvdQ acylase, fluorescence plate reader; 340,000 tested, 0.063% active; inhibition, % at 10 µM; in the data active = inhibition above about 30%, passing the limit was not always enough;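 note: 0% = vehicle neutral wells and 100% = reference inhibitor wells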
ERAP1 HTS inh: inhibitors of human ERAP1 aminopeptidase; Q9NZ08; recombinant ERAP1, Leu-AMC fluorescence, 60 min; inhibition, % at 10.7 µM; 340,000 tested, 0.15% active; AID 652197;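 active = mean replicate inhibition of at least 30%, or all replicates individually reaching that 30% level; inactive = mean below 30% and not every replicate reaching it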;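 note: 0% = neutral control wells and 100% = L-leucinethiol positive control wells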
F508del corr: CFTR F508del correction in bronchial cells; CFBE cells, YFP halide quenching; stimulated with forskolin plus potentiator P3; % fluorescence drop versus neutral controls; activity (quench increase), % at 7.58 µM; 350,000 tested, 0.36% active; AID 720511;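 active = mean added fluorescence quench of at least 8% versus neutral control, with both replicates also reaching 8%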;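 note: cells transiently co-express mutant CFTR-F508del with the halide-sensitive YFP; corrector assay measuring rescue of mutant channel to the surface after 24 h compound exposure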
The depositor's hits bear a star.

What do the screens show for `O=C1Oc2ccccc2C(=O)/C1=C\N1CCN(c2ccccc2)CC1`?
ARNT TACC3 PPI: -3.1; Ecoli rRNA inh: -33.1*; PvdQ acylase: -4.9; ERAP1 HTS inh: 4.3; F508del corr: 0.2

Results for COc1cc(C(=O)Nc2ccc3c(c2)Cc2ccccc2-3)cc(OC)c1OC ?
ARNT TACC3 PPI: -4.9; PvdQ acylase: -9.4; ERAP1 HTS inh: -8.1; F508del corr: 6.3

How did CCOC(=O)C1CCN(C2=NC(=O)/C(=C/c3ccc(OC)c(OC)c3)S2)CC1 do in these assays?
ARNT TACC3 PPI: 1.9; Ecoli rRNA inh: -29.6*; PvdQ acylase: 9.5; ERAP1 HTS inh: -1.1; F508del corr: -1.2

Results for CC(C)C[C@H]1CN([C@@H](Cc2ccccc2)CN2CCC[C@@H]2CN2C(=O)C(=O)NC[C@@H]2Cc2ccc(O)cc2)C(=O)C(=O)N1CC1CCCCCC1 ?
Ecoli rRNA inh: -15.8; ERAP1 HTS inh: -0.5; F508del corr: -0.9

Results for COCC(=O)N1C[C@H](C)[C@H](OC)CN(C)C(=O)c2ccc(NC(=O)c3ccc(F)cc3)cc2OC[C@@H]1C ?
ARNT TACC3 PPI: -1.1; Ecoli rRNA inh: -0.5; ERAP1 HTS inh: -0.7; F508del corr: 1.7

How did Nc1ccc(Br)c2cccnc12 do in these assays?
ARNT TACC3 PPI: 48.6*; Ecoli rRNA inh: -16.7; PvdQ acylase: -5.0; ERAP1 HTS inh: -3.2; F508del corr: 1.1

What do the screens show for `C[C@H]1CN([C@@H](C)CO)C(=O)c2cc(C#CCN(C)C)cnc2O[C@@H]1CN(C)C(=O)Cc1ccncc1`?
ARNT TACC3 PPI: 3.7; Ecoli rRNA inh: -2.1; ERAP1 HTS inh: 0.7; F508del corr: -0.2

What do the screens show for `C=CCNC(=S)NNC(=O)c1cccn(Cc2cccc(Cl)c2)c1=O`?
PvdQ acylase: -16.5

What do the screens show for `CNC[C@@H]1Oc2cc(-c3cccc(C(=O)N(C)C)c3)ccc2S(=O)(=O)N([C@@H](C)CO)C[C@H]1C`?
ARNT TACC3 PPI: -3.8; Ecoli rRNA inh: 1.0; ERAP1 HTS inh: -0.5; F508del corr: -2.7

How did O=C(c1ccccc1)c1ccccc1N1C(=O)C=CC1=O do in these assays?
ARNT TACC3 PPI: -6.5; Ecoli rRNA inh: 0.8; PvdQ acylase: -16.9; F508del corr: -8.1

Results for Cc1ccccc1CN1C(=O)c2ccccc2Sc2ccc(C(=O)O)cc21 ?
ARNT TACC3 PPI: 10.4; Ecoli rRNA inh: -34.5*; PvdQ acylase: 4.6; ERAP1 HTS inh: 0.1; F508del corr: 2.1

How did O=C(NCc1ccccc1)c1nc2ccccc2s1 do in these assays?
ARNT TACC3 PPI: -7.8; Ecoli rRNA inh: -29.7*; PvdQ acylase: -15.3; ERAP1 HTS inh: -3.8; F508del corr: -2.3

What do the screens show for `Cc1ccc(NC(=O)C(NCc2ccccn2)c2ccccc2)cc1` (stereo not given)?
ARNT TACC3 PPI: 22.9; Ecoli rRNA inh: 11.6; PvdQ acylase: 3.2; F508del corr: -1.8

How did Nc1nn(-c2ccccc2)c(N)c1N=Nc1ccccc1F do in these assays?
ARNT TACC3 PPI: 11.9; Ecoli rRNA inh: -37.0*; PvdQ acylase: 3.1; ERAP1 HTS inh: 0.6; F508del corr: 4.2

How did CC(C)CNC(=O)c1nn(Cc2ccccc2)c(=O)c2ccccc12 do in these assays?
ARNT TACC3 PPI: -6.3; Ecoli rRNA inh: 2.0; PvdQ acylase: -14.6; ERAP1 HTS inh: 3.9; F508del corr: 1.2

How did N#Cc1c(NC(=O)c2cccc(S(=O)(=O)Nc3ccc(C(=O)O)cc3)c2)sc2c1CCCC2 do in these assays?
ARNT TACC3 PPI: 8.2; Ecoli rRNA inh: -24.2*; PvdQ acylase: -6.1; ERAP1 HTS inh: 42.6*; F508del corr: -0.7

What do the screens show for `COc1ccccc1C(=O)NNC(=O)c1nn(Cc2ccccc2)c(=O)c2ccccc12`?
ARNT TACC3 PPI: 2.9; Ecoli rRNA inh: -23.9*; PvdQ acylase: -5.9; ERAP1 HTS inh: 0.4; F508del corr: 0.4

What do the screens show for `O=S(=O)(Nc1cccc(-c2cn3c(n2)SCC3)c1)c1ccccc1`?
ARNT TACC3 PPI: 2.4; Ecoli rRNA inh: -1.9; PvdQ acylase: -14.0; ERAP1 HTS inh: 45.7*; F508del corr: 0.3

What do the screens show for `CCC(=O)N1CC2(CN(C(=O)Nc3ccc(F)cc3)C2)c2c([nH]c3cc(OC)ccc23)[C@@H]1CO`?
Ecoli rRNA inh: -1.2; ERAP1 HTS inh: 4.0; F508del corr: -2.3

Results for N=C(N)SCc1ncccc1O ?
ARNT TACC3 PPI: 49.6*; Ecoli rRNA inh: 8.0; PvdQ acylase: -22.7; ERAP1 HTS inh: -3.4; F508del corr: 2.6

What do the screens show for `CCN(CC)CCCN=C1N[C@@H](c2cccc(C(F)(F)F)c2)C(C(=O)OC)=C(C)N1CC`?
ARNT TACC3 PPI: -1.7; Ecoli rRNA inh: 9.8; PvdQ acylase: -5.3; ERAP1 HTS inh: 61.3*; F508del corr: -1.1
